# An excerpt weighted towards active compounds, which were near 19% of everything screened.
# TDP1 cell CPT – DT40-hTDP1 cell growth loss with CPT. chicken DT40 Tdp1-/-;hTDP1 cells + 20 nM CPT, ATP luminescence, 48 h. Potency, µM (doses to about 46.2 µM), actives largely listed as inhibitors. hit rate 12% among 420,000. AID 686979; further: nearly all actives have a fitted effect of over 55% in size
#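 Chicken DT40 Tdp1-/- cells complemented with human TDP1, 400 cells/well, exposed to compounds plus 20 nM camptothecin for at least 48 h at 37 C; viability read as ATP content by CellTiter-Glo luminescence.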
# DT40 TDP1 no CPT – qHTS for Inhibitors of human tyrosyl-DNA phosphodiesterase 1 (TDP1): qHTS in cells in absence of CPT. DT40 Tdp1-/- hTDP1 cells, no CPT, ATP luminescence, 48 h. Potency, µM (doses to about 46.2 µM), most hits filed as inhibitors. hit rate 15% among 420,000. AID 686978, 2013; further: nearly all actives have a fitted effect of over 55% in size
#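 Camptothecin absent (DMSO only). Human TDP1-complemented DT40 knockout cells, 400 cells/well, 37 °C for minimum 48 hr; ATP measured via CellTiter-Glo, 30 min dark incubation, luminescence.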
# HT1080NT lethal – kills 2HG-producing HT-1080-NT fibrosarcoma cells | HT-1080-NT fibrosarcoma viability, CellTiter-Glo ATP luminescence, 48 h | Potency, µM (titrated, usually from 46.1 µM), usual class: cytotoxic | hit rate 1.6% among 360,000 | AID 686970;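 further: NT is the 2HG producing partner of a matched IDH1 knockdown line; nearly all actives have a fitted effect of over 55% in size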
#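 Compounds were tested in concentration-response format on HT-1080-NT cells for 48 hours at 37 degrees C. Cell viability came from CellTiter-Glo luminescence; curves were classified by r2, response magnitude and activity.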
# HT1080 IDH1KD tx – HT-1080 IDH1 knockdown cell toxicity (counter line). Potency, µM (series often up to 46.1 µM), usual class: cytotoxic. HT-1080 IDH1 knockdown viability, ATP luminescence, 48 h. hit rate 2% among 360,000. AID 686971
#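 HT-1080-IDH1KD cells (IDH1 knocked down), 750/well in RPMI with 5% FBS, treated with compound 48 h at 37 degrees C. Viability by CellTiter-Glo luminescence, normalised to DMSO and no-cell wells; concentration-response curves classed.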
# IL1B secr inh – blocks inflammasome-driven IL-1 beta release; THP-1 LPS/ATP IL-1B secretion, AlphaLISA, 16 h; active compounds read low; activity change, % at 57.5 µM; hit rate 4.7% among 360,000; AID 743279; in the data active means activity change below about -50%; inconclusive means mostly about -30% to -49%
#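 Secreted IL-1B measured by AlphaLISA bead assay after 16 h compound exposure of THP-1 cells; compounds (final up to 57.5 uM) added 1 h before LPS (250 ng/mL) and ATP (1.25 mM) stimulation; lower signal means less secretion.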
# Hits are given with their value; . = inactive; ? = inconclusive; / = no result given; ! = a repeat was not active; [ ] = another dose, or the depositor's remark. Unless noted, the call rests on the fitted dose curve; in most records, active means well fitted curve in the direction sought with a large enough effect; inconclusive means small, poorly fitted or top-dose-only effect, or another doubt; inactive means no such curve, though single readings can be large; an effect the other way counts as inactive or inconclusive.
SMILES,TDP1 cell CPT,DT40 TDP1 no CPT,HT1080NT lethal,HT1080 IDH1KD tx,IL1B secr inh
NC(=O)C1(Nc2ccc(C(=O)O)cc2)CCCC1,.,.,.,.,.
COc1ccc(S(=O)(=O)N2CCCCC2)cc1NC(=O)CCNC(=O)c1ccc(Cl)cc1,.,.,.,.,.
O=C(C[n+]1cnn(CC(=O)c2ccc(Cl)cc2Cl)c1)c1ccc([N+](=O)[O-])cc1,?,?,.,.,-71
O=C(OCc1ccccc1)N1CCOCCN(C(=O)OCc2ccccc2)CCOCC1,25.9µM,25.9µM,.,.,.
Cc1ccc(N(C(=O)c2csnn2)C(C(=O)NC2CCCCC2)c2ccccn2)cc1C (stereo not given),.,.,.,.,.
CCc1ncc(CO)n1Cc1cccc2ccccc12,.,?,.,.,.
Cc1cccc(C)c1OCc1cc(C(=O)NCc2cn(C)nc2C)no1,18.4µM,?,.,.,.
NS(=O)(=O)c1cnccc1Oc1cccc(Cl)c1,.,.,?,.,.
COCCN1CSC(=S)N(Cc2ccco2)C1,21µM,4.6µM,.,.,.
CC(C)NC(=O)Nc1ccc2c(c1)N(C)C(=O)c1ccccc1S2,?,.,/,/,/
COc1cccc(CN2CCC3(CCC(CNC(=O)c4ccccc4)O3)CC2)c1 (stereo not given),.[9.04 µM],.,/,/,/
OCCN(CCO)c1ccc(C(c2ccccc2Cl)c2ccc(N(CCO)CCO)cc2Cl)c(Cl)c1,?,18µM,.,?,?
CCN(CC)CCCNC(=O)c1ccc(OCC(=O)Nc2ccccc2C(F)(F)F)c(OC)c1,?,?,?,?,-62
Nc1c(C(=O)N/N=C/c2ccc([N+](=O)[O-])cc2)cnn1-c1ccccc1,.,.,.,.,.
COc1ccc(-c2cc3ncc(-c4ccccc4)c(N)n3n2)cc1,?,?,?,?,-55
COc1ccc(Nc2nc(Cl)nc(Nc3ccc(OC)cc3)n2)cc1,.,?,.,.,.
COc1ccc(N(C(=O)c2ccc(Br)o2)C2C=CS(=O)(=O)C2)c(OC)c1 (stereo not given),?,18µM,.,.,.
CCN(c1ccccc1)c1cc(C)nc2ncnn12,.,.,.,.,.
CCOc1cc(C(=O)Nc2ccc(-c3cn4cccnc4n3)cc2)cc(OCC)c1OCC,12µM,9.2µM,/,/,/
N#Cc1cnc2cc(-c3ccccc3)nn2c1N,.,.,?,?,.
Cc1cccc(C)c1NC(=O)Cn1c(=O)n(Cc2ccc3c(c2)OCO3)c(=O)c2oc3ccccc3c21,5.17µM,4.61µM,/,/,/
CCC(O)CNC(=O)c1cnn(-c2ncc3c(n2)-c2ccccc2CCC3)c1C1CC1 (stereo not given),.,?,/,/,/
CCC(CC)C(=O)Nc1cccc(C(=O)Nc2ccc3c(c2)OCO3)c1,26µM,?,?,.,.
CCc1nnc(NC(=O)CSCc2cc(=O)n3ccsc3n2)s1,.,.,.,.,.
O=C(O)CN1C(=O)CSC1=S,.,.,.,.,.
SMILES,TDP1 cell CPT,DT40 TDP1 no CPT,HT1080NT lethal,HT1080 IDH1KD tx,IL1B secr inh
Cc1ccc2[nH]c(CN3CCC(CO)(CC4CCCCO4)CC3)c(C)c2c1 (stereo not given),?,?,?,13µM,-113
Cc1ccc2c(CC(=O)NNC(=O)c3ccccc3O)coc2c1,?,26µM,?,?,.
COc1ccc(OCc2cc(C(=O)NCCc3ccccc3)no2)c(Cl)c1,7.31µM,10.3µM,?,16.4µM,.
COc1cccc(NC(=S)N2CCC(Cc3ccccc3)CC2)c1,21µM,?,.,.,.
CCCCNC(=O)CCC(=O)Nc1ccc2nc(N3CCN(C)CC3)cc(C)c2c1,.,.,.,.,.
CCOC(=O)c1ccc(N2C(=O)c3n[nH]c(-c4ccco4)c3C2c2ccc(OCC)cc2)cc1 (stereo not given),?,16µM,/,/,/
CSc1ccc(/C=N/n2c(C3CCCCC3)n[nH]c2=S)cc1,?,?,?,?,-62
CCOC(=O)c1ccccc1NC(=O)Cn1c(=O)n(-c2ccc(CC)cc2)c(=O)c2c(C)c(C(=O)N(C)C)sc21,8.2µM,11.6µM,/,/,/
CC(C)=NNc1ncnc2nc[nH]c12,20.6µM,14.6µM,.,?,.
CCCOCCc1nnc(N)s1,.,.,.,.,.
CSc1ccccc1C(=O)Nc1nc2ccccc2[nH]1,.,.,.,.,.
NNc1nnc2c3cc(F)ccc3n(CCc3ccccc3)c2n1,?,16µM,?,?,.
CCOC(=O)c1cc(CC)sc1NC(=O)COC(=O)c1cc[n+]([O-])cc1,.,.,.,.,.
CCC(=O)n1nc(-c2ccc(Cl)cc2)nc1NCc1ccccc1,15µM,16µM,.,?,.
CCOC(=O)c1[nH]c(C)c(C(=O)OCC(=O)NCc2ccc(OC)cc2)c1C,.,.,.,.,.
COc1ccc(/C=C/c2cnc3ccccc3n2)cc1OC,?,20µM,/,/,/
c1coc(-c2nnc3sc(-c4cccs4)nn23)c1,.,.,.,.,.
CCCCc1nn2c(=O)cc(COC(=O)c3cccc(NC(=O)CCc4ccccc4)c3)nc2s1,.,.,/,/,/
Cc1nc2ccccn2c1-c1nnco1,.,.,.,.,.
Cc1ncnc2nc[nH]c12,1.78µM,1.78µM,/,/,/
COc1ccc(NC(=O)C(=O)NCCc2csc(-c3ccc(Cl)cc3)n2)cc1,.,.,/,/,/
CCN(CC(N)=O)S(=O)(=O)c1ccc(Br)cc1,.,.,.,.,.
Cc1ccc(S(=O)(=O)c2c(C)nn(C(C)(C)C)c2OC(=O)c2ccc(Br)o2)cc1,?,?,?,?,-72
CC[n+]1cccc(Br)c1,.,.,/,/,/
O=C(Nc1ccc2c(c1)OCO2)N1CCN(C/C=C/c2ccccc2)CC1,.,.,.,.,.
SMILES,TDP1 cell CPT,DT40 TDP1 no CPT,HT1080NT lethal,HT1080 IDH1KD tx,IL1B secr inh
O=C(COC(=O)c1cncc(Br)c1)Nc1nc(-c2ccc(F)cc2)cs1,?,?,.,.,.
COc1cccc(-c2cnc(C(O)c3ccc(F)cc3C)[nH]2)c1 (stereo not given),?,.,.,.,.
O=C(Nc1ccc(-c2nc3ccccc3[nH]2)cc1)c1c(F)c(F)c(F)c(F)c1F,.,.,.,.,.
COc1ccc(C(=O)Nc2cccc(-c3cn4ccsc4n3)c2)c(OC)c1,5.2µM,6.5µM,/,/,/
CCOC(=O)c1c(C)n(C)c2cc(OCCN(CC)CC)ccc12,.,.,.,.[9.24 µM],-55.1
CC(=O)Nc1ccc(NC(=O)CCc2c(C)nc3c(c(C)nn3-c3ccccc3)c2C)cc1,.,.,/,/,/
